Tau ThT inhib: qHTS for Inhibitors of Tau Fibril Formation, Thioflavin T Binding. Potency, µM (doses to about 57.4 µM), for inactives: top-dose activity, negative = inhibition, usual class: inhibitors. recombinant tau K18 P301L, heparin-induced fibrillization, ThT fluorescence. hit rate 2.1% among 270,000. Microtubule-associated protein tau (Homo sapiens), P10636; also: nearly all actives have a fitted effect of over 55% in size
Target sequence (P10636 561-689 P618L limits assumed): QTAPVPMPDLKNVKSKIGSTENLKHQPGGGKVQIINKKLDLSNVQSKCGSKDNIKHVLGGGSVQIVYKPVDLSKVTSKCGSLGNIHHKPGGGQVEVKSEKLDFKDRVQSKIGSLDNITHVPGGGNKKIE
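Tau K18 P301L fragment (15 uM unlabeled plus 0.24 uM Alexa 594-labeled) in 100 mM sodium acetate pH 7 with compound, fibrillization induced by 20 uM heparin for 6 hr at 37 C. Thioflavin T (30 uM) added, fluorescence read after 1 hr (ex 450, em 510 nm).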
Tau FP inhib: qHTS for Inhibitors of Tau Fibril Formation, Fluorescence Polarization; Microtubule-associated protein tau (Homo sapiens), P10636; K18 P301L tau heparin fibrillization, Alexa594 FP, 6 h; hit rate 0.39% among 280,000; Potency, µM (doses to about 57.7 µM), without a hit: at the highest dose activity, negative = inhibition, hits mostly inhibitors; also: nearly all actives have a fitted effect of over 55% in size
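Recombinant K18 P301L […], labeled with Alexa 594 at 0.24 uM over 15 uM unlabeled; heparin inducer 20 uM final; 37 C, 6 hr; FP endpoint.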
Tau fluor cs: Counterscreen qHTS for Inhibitors of Tau Fibril Formation, Fluorescence Polarization. tau K18 P301L Alexa594 fluorescence, heparin fibrillization. Potency, µM (highest dose often 57.7 µM), for the others: at the highest dose activity change, negative = decrease. hit rate 0.93% among 280,000. AID 1463, 2008; also: nearly all actives have a fitted effect of over 55% in size
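Human tau K18 P301L (15 uM unlabeled, 0.24 uM Alexa 594-labeled) in 100 mM sodium acetate pH 7 with 20 uM heparin, 6 hr at 37 C. ThT 30 uM added, 1 hr ambient; Alexa 594 FP and total fluorescence read at 555/632 nm.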
TR SRC2 fluor cs: Total Fluorescence Counterscreen for Inhibitors of the Interaction of Thyroid Hormone Receptor and Steroid Receptor Coregulator 2 | TRb/SRC2 Texas Red total fluorescence interference | Potency, µM (titrated, usually from 106 µM), inactives show at the highest dose fluorescence change, negative = quenching | hit rate 0.29% among 280,000; active = well fitted curve in either direction with a large enough effect; inconclusive = small, poorly fitted or top-dose-only effect
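Flags fluorescent or light-absorbing compounds by total fluorescence, S + 2P, at 555 nm excitation and 632 nm emission. Mixture: 20 nM Texas Red SRC2 peptide, 0.6 uM human TRb LBD, 1 uM T3, 5% DMSO; compound exposure 5 h at ambient temperature.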
TRb SRC2 PPI: qHTS for Inhibitors of the Interaction of Thyroid Hormone Receptor and Steroid Receptor Coregulator 2. Thyroid hormone receptor beta (Homo sapiens), P10828. TRbeta-SRC2 peptide binding, fluorescence polarization; receptor liganded with 1 µM T3. Potency, µM (highest dose often 106 µM), without a hit: at the top dose activity change, negative = inhibition, most hits filed as inhibitors. hit rate 0.065% among 280,000;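 also: plate controls were bound peptide for no effect and peptide without receptor for full effect; nearly all actives have a fitted effect of over 50% in size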
Target sequence (P10828 whole entry, looked up): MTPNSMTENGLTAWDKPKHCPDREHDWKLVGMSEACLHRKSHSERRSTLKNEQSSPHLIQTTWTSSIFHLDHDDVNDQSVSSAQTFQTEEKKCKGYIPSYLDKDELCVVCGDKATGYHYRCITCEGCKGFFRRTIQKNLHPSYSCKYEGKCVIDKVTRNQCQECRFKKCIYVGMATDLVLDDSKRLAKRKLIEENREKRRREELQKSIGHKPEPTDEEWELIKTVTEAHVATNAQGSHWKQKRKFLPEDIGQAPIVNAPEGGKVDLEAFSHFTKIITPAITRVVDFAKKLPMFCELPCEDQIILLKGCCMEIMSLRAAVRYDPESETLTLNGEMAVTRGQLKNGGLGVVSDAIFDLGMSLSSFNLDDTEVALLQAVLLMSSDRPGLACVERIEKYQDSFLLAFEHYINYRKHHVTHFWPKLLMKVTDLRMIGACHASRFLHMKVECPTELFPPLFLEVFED
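Human TRb LBD (0.6 uM) plus Texas Red-labeled SRC2 peptide (20 nM), 1uM T3, 5% DMSO, 5 hr at ambient temperature. Decreased polarization (555/632 nm) flags inhibition; data normalized to free and bound peptide controls.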
An asterisk follows results filed as active; ? = inconclusive; . = no result shown; ! = not active in a repeat; [ ] = another dose, or the depositor's remark. Hits are enriched below; roughly 3.1% of the tested compounds scored in any of these assays. Unless noted, calls follow the shape of the dose curve; as a rule, active = well fitted curve in the direction sought with a large enough effect; inconclusive = small, poorly fitted or top-dose-only effect, or another doubt; inactive = no such curve, though single readings can be large; an effect the other way counts as inactive or inconclusive. Unless noted, % is scaled to controls: 0 for no effect and ±100 for the full control effect; potency is read from the fitted curve at half-maximal effect.

SMILES	Tau ThT inhib	Tau FP inhib	Tau fluor cs	TR SRC2 fluor cs	TRb SRC2 PPI
CC[C@]1(O)CC(O[C@@H]2CC(N(C)C)C(O)C(C)O2)c2c(cc3c(c2O)C(=O)c2c(O)cccc2C3=O)C1C(=O)OC (stereo partly drawn)	8.9µM*	4%	?	6%	-12%
NS(=O)(=O)C(F)(F)C(F)(F)C(F)(F)C(F)(F)C(F)(F)C(F)(F)C(F)(F)C(F)(F)F	.	.	.	3%[201 µM]	5%[201 µM]
O=c1[nH]c(=S)[nH]c(O)c1N=Nc1ccc2c(c1)OCO2	4µM*	8%	-11%	-1%	7%
Brc1ccc(Oc2ccccc2)cc1	.	.	.	0%[201 µM]	-3%[201 µM]
CCC[CH2][Sn]([Cl])([CH2]CCC)[CH2]CCC	.	.	.	1%[201 µM]	8%[201 µM]
CN(C)[C@@H]1C(=O)C(C(N)=O)=C(O)[C@]2(O)C(=O)C3=C(O)c4c(O)cccc4[C@@](C)(O)[C@H]3[C@H](O)[C@@H]12	.	.	.	-8%[53 µM]	-8%[53 µM]
CNC(=O)N(C)c1nc2ccccc2s1	.	.	.	0%[201 µM]	0%[201 µM]
COc1ccc2c(c1)/C(=C/c1cnc[nH]1)C(=O)N2	14µM*	8%	-18%	-8%	-4%
CC(C)(C)[C@@H](O)/C(=C\c1ccc(Cl)cc1Cl)n1cncn1	.	.	.	-1%[201 µM]	-2%[201 µM]
Brc1ccccc1	-1%	4%	2%	3%[201 µM]	7%[201 µM]
CC[C@@]1(O)CC(O)c2c(cc3c(c2O)C(=O)c2c(O)ccc(O)c2C3=O)C1C(=O)OC (stereo partly drawn)	7.9µM*	-14%	-27%	?	-10%
COP(=O)(OC)Oc1nc(Cl)c(Cl)cc1Cl	.	.	.	1%[201 µM]	-10%[201 µM]
Cn1cccc1/C=C1/C(=O)NC(=O)N(Cc2ccc(F)cc2)C1=O	.	.	.	-8%	-9%
O=P(OCC(Br)CBr)(OCC(Br)CBr)OCC(Br)CBr (stereo not drawn)	.	.	.	2%[201 µM]	-6%[201 µM]
NCC(O)c1cc(O)c(O)cc1F (stereo not drawn)	11µM*	?	-28%	3%	1%
CCOCn1c(-c2ccc(Cl)cc2)c(C#N)c(Br)c1C(F)(F)F	.	.	.	-4%[201 µM]	2%[201 µM]
CCOc1nc(F)cc2nc(S(=O)(=O)Nc3c(Cl)cccc3Cl)nn12	.	.	.	9%[201 µM]	-4%[201 µM]
CC(C)(C)OOC(C)(C)CCC(C)(C)OOC(C)(C)C	.	.	.	-4%[201 µM]	6%[201 µM]
O=C1NC(=O)C(=Cc2ccc(-c3ccccc3[N+](=O)[O-])o2)C(=O)N1	.	1%	-7%	-7%	4%
CC(C1CC1)C(O)(Cn1cncn1)c1ccc(Cl)cc1 (stereo not drawn)	.	.	.	1%[201 µM]	0%[201 µM]
CCCCC(O)(Cn1cncn1)c1ccc(Cl)cc1Cl (stereo not drawn)	.	.	.	-1%[201 µM]	0%[201 µM]
C/C(=N\C(N)=O)N(C)Cc1ccc(Cl)nc1	.	.	.	2%[201 µM]	-1%[201 µM]
Cc1cc(/C=C2\C(=O)NC(=S)N(C)C2=O)c(C)n1C1CCCCC1	?	-1%	-11%	3%	11%
Cn1cccc1/C=C1/C(=O)NC(=S)N(Cc2ccc(F)cc2)C1=O	.	35µM*	11µM*[quencher]	1%	-4%
Cc1cc(C)cc(N2C(=O)NC(=O)/C(=C\C=C\c3ccco3)C2=O)c1	13µM*	?	-18%	20%	10%
SMILES	Tau ThT inhib	Tau FP inhib	Tau fluor cs	TR SRC2 fluor cs	TRb SRC2 PPI
O=c1[nH]c(O)c(N=Nc2cc(C(F)(F)F)ccc2Cl)c(=O)[nH]1	-12%	6%	2%	-6%	5%
CS/C(C)=N/OC(=O)N(C)SN(C)C(=O)O/N=C(\C)SC	.	.	.	5%[201 µM]	0%[201 µM]
O=[N+]([O-])c1ccc(N2CCCCCC2)c2ncccc12	16µM*	-4%	-28%	-3%	2%
CC(C)N1C(=O)N(c2ccccc2)CSC1=NC(C)(C)C	.	.	.	5%[201 µM]	-2%[201 µM]
COC[C@H]1OC(=O)c2coc3c2[C@@]1(C)C1=C(C3=O)C2CCC(=O)[C@@]2(C)C[C@H]1OC(C)=O (stereo partly drawn)	18µM*!	?	?	45µM*![fluorescent]	35µM*
O=c1[nH]c(O)c(N=Nc2ccc(S(=O)(=O)N3CCOCC3)cc2)c(=O)[nH]1	?	-4%	-14%	-1%	12%
COP(=S)(OC)SCN1C(=O)c2ccccc2C1=O	35µM*	?	-19%	-3%	3%
COc1ccc(N=Nc2c(O)[nH]c(=S)[nH]c2=O)cc1	2.8µM*	-4%	-10%	-7%	7%
CCc1ccc(N2C(=O)NC(=O)/C(=C\C=C\c3ccco3)C2=O)cc1	10µM*	13µM*	-7%	10%	5%
COc1cccc(N=Nc2c(O)[nH]c(=S)[nH]c2=O)c1	7.1µM*	-5%	-20%	-9%	-3%
O=C(NCCSc1c(-c2ccccc2)[nH]c2ccccc12)c1ccc(S(=O)(=O)N2CCOCC2)cc1	-9%	?	6.3µM*[quencher]	-2%	-1%
O=C(Nc1ccc(Oc2ccccc2)cc1)c1ccc(F)c(S(=O)(=O)N2CCN(c3cccc(Cl)c3)CC2)c1	4%	?	0%	-4%	1%
COC[C@H]1OC(=O)c2coc3c2[C@@]1(C)C1=C(C3=O)[C@H]2CCC(=O)[C@@]2(C)C[C@H]1OC(C)=O	14µM*	28µM*	?	24%	-23%
O=[N+]([O-])c1ccc(N2CCCCC2)c2ncccc12	16µM*	-15%	?	-1%	12%
CN/C(=N/[N+](=O)[O-])NCC1CCOC1 (stereo not drawn)	.	.	.	-5%[201 µM]	2%[201 µM]
CCCOCC(=Nc1ccc(Cl)cc1C(F)(F)F)n1ccnc1	.	.	.	?	-11%[201 µM]
CCC(C)NC(=O)c1c(N)n(Cc2ccc3c(c2)OCO3)c2nc3ccccc3nc12 (stereo not drawn)	20µM*	?	?	-3%	-28%
CN(C)S(=O)(=O)c1ccc(C(=O)NCCSc2c(-c3ccccc3)[nH]c3ccccc23)cc1	-5%	-10%	4µM*[quencher]	-2%	-3%
CN(C)c1ccc(C=C2C(=O)NC(=S)NC2=O)cc1[N+](=O)[O-]	32µM*	?	?	0%	3%
CC(C)[C@@]1(NC(=O)[C@H]2CC3c4cccc5[nH]cc(c45)C[C@H]3N(C)C2)O[C@@]2(O)C3CCCN3C(=O)[C@@H](Cc3ccccc3)N2C1=O (stereo partly drawn)	?	?	2.5µM*[quencher]	-3%	10%
Clc1ccc(-c2cc(Cl)c(Cl)cc2Cl)cc1Cl	.	.	.	-1%[201 µM]	1%[201 µM]
Cc1ccc(N2C(=O)NC(=O)/C(=C/C=C/c3ccco3)C2=O)cc1	14µM*	?	-12%	22%	23%
Nc1c(C(=O)Nc2ccc(F)c(Cl)c2)sc2nc3c(cc12)N1CCC3CC1	?	17%	?	2%	1%
CCc1c(C)nc(N)nc1N1N=C1SC(C(C)=O)C(C)=O	18µM*	?	-20%	-3%	7%
Cc1ccccc1-n1c(O)c(/C=C/C=Nc2ccccc2)c(=O)[nH]c1=O	?	-7%	-4%	13%	14%
O=S1(=O)CCN(CCc2c[nH]c3ccccc23)CC1	0%	8%	2%	0%	-4%
